# Compounds without any hit were thinned out: in the full panel of roughly 79,000, 15% have a hit. Values without a mark were called inactive. The source made the active and inactive calls. No stated cut-off is given here; in the data, active means growth inhibition above about 70%; inactive means the rest. Where a SMILES comes first, the peptide text is derived from it. The star is where a group is joined. Cbz = O=C(OCc1ccccc1)*; NHNH2 = NN*
# Columns and labels:
# [1] = NCI Yeast Anticancer Drug Screen. Data for the rad50 strain (AID 155);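 further: 0% = growth of vehicle-only cultures of the same strain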; settings: S. cerevisiae rad50 strain growth inhibition; at 50.0 µM; stronger effect = higher value
# How it was run: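 Yeast carrying a defined DNA repair defect were exposed to test compounds, and growth was compared with vehicle-treated controls to give percent inhibition.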
# [2] = NCI Yeast Anticancer Drug Screen. Data for the mec2-1 strain (AID 157); settings: S. cerevisiae mec2-1 strain, at 50.0 µM, stronger effect = higher value
# How it was run: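 Test agents were screened against the mec2-1 yeast strain, with defined DNA repair or cell cycle alteration. Growth was scored as inhibition against vehicle-only controls.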
# [3] = NCI Yeast Anticancer Drug Screen. Data for the sgs1 mgt1 strain (AID 161);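 further: 0% = growth of cultures given vehicle only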; settings: S. cerevisiae sgs1 mgt1 strain, at 50.0 µM, stronger effect = higher value
# How it was run: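 Mutant yeast exposed to compound; growth scored against vehicle-only wells.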
# [4] = NCI Yeast Anticancer Drug Screen. Data for the cln2 rad14 strain (AID 165);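 further: 0% = growth equal to vehicle treated cultures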; settings: S. cerevisiae cln2 rad14 strain, at 50.0 µM, stronger effect = higher value
# How it was run: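 Growth of compound-exposed yeast (cln2 rad14 genotype) measured and expressed as inhibition relative to vehicle.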
# [5] = NCI Yeast Anticancer Drug Screen. Data for the bub3 strain (AID 167); settings: S. cerevisiae bub3 mutant strain, at 50.0 µM, stronger effect = higher value
# How it was run: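 Compounds were applied to a genetically altered yeast strain carrying a cell-cycle control defect. Growth inhibition was scored against vehicle-treated controls.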
# [6] = NCI Yeast Anticancer Drug Screen. Data for the mlh1 rad18 strain (AID 175); settings: S. cerevisiae mlh1 rad18 strain growth inhibition; at 50.0 µM; stronger effect = higher value
# How it was run: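 In this whole-cell yeast screen, a strain with altered DNA damage repair is challenged with compound, and its growth is measured against matched vehicle-treated controls.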
Structure (SMILES),growth inhibition [1],growth inhibition [2],growth inhibition [3],growth inhibition [4],growth inhibition [5],growth inhibition [6]
O=c1[nH]c2c(Br)cccc2c2ccccc12,43.1%,3.85%,11.8%,-30.9%,-14.5%,17.5%
O=C(Nc1ccc(Cl)cc1[N+](=O)[O-])Oc1ccc(-c2ccccc2)cc1Cl,99.5% (active),99.7% (active),99.7% (active),99% (active),99.4% (active),99.7% (active)
COc1cc(Nc2nc3ccc(C(F)(F)F)cc3nc2-c2ccccc2)cc(OC)c1OC,0.05%,4.2%,-36%,-12.2%,-9.3%,-22.9%
O=C(NO)/C(CC(=O)c1ccc(O)cc1)=N\O,-8.9%,-10.4%,-6.9%,-11.2%,-3.7%,4.7%
C[N+]1(C)CC2C3C=C(I)C(C3)C2C1 (stereo unspecified),26.8%,17.4%,15.2%,48.4%,11.9%,26.1%
O=C(CCC(=O)Nc1cccc(Cl)c1)CC(=O)c1ccc(F)cc1,-11.2%,-1.8%,6.3%,-23.9%,-0.85%,-4.85%
COC(CC(=O)O)CC(C)CC(C)(C)C (stereo unspecified),48.5%,15.8%,38%,18.9%,24.9%,40.1%
COc1ccc(N=Cc2cc(OC)c(OC)c(OC)c2)cc1,-12.4%,-9.6%,1.5%,-3.55%,-12.9%,0.95%
Cc1ccc(C)c(CNC(=O)NC(C)(C)C)c1,-10.2%,-4.25%,-6.65%,-63.8%,-11.2%,-0.75%
Cc1ccc2[nH]c3c(ncc4[nH]c5ccccc5c43)c2c1,59.3%,44.1%,62.8%,52.1%,62.9%,62%
O=C(C=c1sc(=CC(=O)c2ccccc2)s1)c1ccccc1,-3.5%,-4.35%,14.7%,-41.3%,2.1%,-35.6%
C(=C\c1ccc2ccc(/C=C/c3ccccc3)cc2c1)/c1ccccc1,-15.2%,14.7%,12.1%,-26.8%,8.25%,-17.1%
COC(=O)CC(NC(=O)OCc1ccccc1)C(=O)NC(CC(=O)OC)C(=O)NC(CC(=O)OC)C(=O)NC(CC(=O)OC)C(=O)NC(CC(=O)OC)C(=O)NC(CC(=O)OC)C(=O)NN (stereo unspecified) (Cbz-D(OMe)D(OMe)D(OMe)D(OMe)D(OMe)D(OMe)-NHNH2; configuration not given here),-18.6%,-16.9%,-24.6%,20.6%,25.7%,-18.5%
O=C(O)C(O)C(O)C(O)C(O)C(O)CO.[NH-]C1CCCCC1[NH-].[Pt+2] (stereo unspecified),-18.3%,4.4%,-30.4%,7.4%,6.15%,-49.5%
COc1ccc([N+](=O)[O-])c2c1CONC2c1c(CO)cnc(C)c1O (stereo unspecified),35.1%,-12.2%,27.2%,-22.4%,5.3%,-2.7%
O=c1[nH]c2cc(Cl)ccc2nc1/C(=N/Nc1ccccc1)C(O)c1ccco1 (stereo unspecified),19.4%,-15.7%,-4.8%,5.85%,7.65%,-54.4%
ON=C1c2cc(Cl)ccc2-c2ccc(Cl)cc21,5.25%,4.05%,18.1%,-40.8%,5.45%,16.6%
C/C(=N\N=C(N)N)c1ccc(NC(=S)Nc2ccccc2)cc1,5.4%,3.85%,26.2%,-19.9%,3.5%,9.5%
COC(=O)n1c(=O)oc2ccc(Br)cc21,99% (active),99.1% (active),99.4% (active),99.4% (active),99.5% (active),99.2% (active)
CC1(C)OC2C(=O)OC(COCc3ccccc3)C2O1 (stereo unspecified),16.7%,2.2%,4.25%,11.1%,8.5%,34%
Cc1cc(C(=O)/C=C(\C(=O)c2ccccc2)c2ccccc2)ccc1Cl,18.8%,10.7%,6.65%,-0.55%,0.6%,11.3%
